# This is a sample that favours compounds with a hit; in the whole collection about 3.3% have one here.
# AmpC inh no detg: inhibitors of E. coli AmpC beta-lactamase without detergent; AmpC nitrocefin hydrolysis, absorbance 480 nm, 0.0001% Triton; Potency, µM (top dose mostly 57.1 µM), for inactives: at the highest dose activity change, negative = inhibition, actives largely listed as inhibitors; 0.52% of 330,000 active;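 further: plate controls were no compound for no effect and no enzyme for full effect; nearly all actives have a fitted effect of over 20% in size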
# Target sequence (P00811 whole entry, looked up): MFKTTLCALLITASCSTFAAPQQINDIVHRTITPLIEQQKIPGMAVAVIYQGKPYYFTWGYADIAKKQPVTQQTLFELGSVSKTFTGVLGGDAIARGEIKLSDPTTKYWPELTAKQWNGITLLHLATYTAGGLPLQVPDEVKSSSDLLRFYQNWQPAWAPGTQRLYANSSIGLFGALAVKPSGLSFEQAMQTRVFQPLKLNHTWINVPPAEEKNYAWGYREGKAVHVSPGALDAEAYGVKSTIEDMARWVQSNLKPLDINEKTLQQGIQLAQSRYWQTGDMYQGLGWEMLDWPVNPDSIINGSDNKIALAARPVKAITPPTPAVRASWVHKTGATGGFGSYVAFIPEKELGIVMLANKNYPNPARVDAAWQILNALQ
#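 AmpC (5.3 nM in the dispensed reagent) in 20 mM phosphate pH 7.0 with 0.01% (detergent screen) or 0.0001% Triton X-100 was preincubated with compounds for 15 min at room temperature. Nitrocefin was then added from an 800 uM solution, and hydrolysis was followed at 480 nm.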
# AmpC inh detg: blocks E. coli AmpC beta-lactamase in detergent assay; Potency, µM (series often up to 114 µM), without a hit: at the highest dose activity change, negative = inhibition, hits mostly inhibitors; 0.041% of 370,000 active; P00811; AID 485294; AmpC hydrolysis of nitrocefin, absorbance 480 nm, 0.01% Triton;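 further: 0% = no-compound wells and -100% = no-enzyme wells; nearly all actives have a fitted effect of over 25% in size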
#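 AmpC (5.3 nM in the dispensed reagent) in 20 mM phosphate pH 7.0 with 0.01% (detergent screen) or 0.0001% Triton X-100 was preincubated with compounds for 15 min at room temperature. Nitrocefin was then added from an 800 uM solution, and hydrolysis was followed at 480 nm.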
# Sm TGR block: inhibitors of Schistosoma mansoni thioredoxin glutathione reductase | Q962Y6 | purified TGR, DTNB reduction, TNB absorbance 405 nm | Potency, µM (titrated, usually from 114 µM), inactives show top-dose activity change, negative = inhibition, usual class: inhibitors | 3% of 360,000 active; further: nearly all actives have a fitted effect of over 60% in size
#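 TGR 20 nM + NADPH 100 uM (dispensed conc.), cpd preinc 15 min RT; start with NADPH (500 uM addition) then DTNB (15 mM addition). Kinetic TNB absorbance, 405 nm filter. Four-parameter Hill fit across titration.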
# Starred values were filed as active, the others as inactive; ? = inconclusive; . = no result shown; ! = not active in a repeat; [ ] = remark or other dose. The call rests on the fitted dose curve; in most records, active means well fitted curve in the direction sought with a large enough effect; inconclusive means small, poorly fitted or top-dose-only effect, or another doubt; inactive means no such curve, though single readings can be large; an effect the other way counts as inactive or inconclusive. Unless noted, on the % scale 0 is the no-effect control and ±100 the full control effect; potency means the concentration at half of the fitted maximal effect.
SMILES,AmpC inh no detg,AmpC inh detg,Sm TGR block
O=C(Nc1csc([N+](=O)[O-])c1)Nc1ccccc1Cl,-40.1%,6.7%,-1.4%
Cc1ccc(CNC(=O)C2CC3Cn4c(nc5cc6ccccc6cc54)C3N2C)o1 (stereo not drawn),103.5%,0.5%,44.7µM*
CC(C)NC(=O)CCN1C(=O)c2ccccc2Sc2ncccc21,-1.3%,2.5%,14.9%
CC(/C=C/c1ccco1)=N/NC(=O)OC(C)(C)C,-9.4%,-11.7%,39.8µM*
COc1ccc(S(=O)(=O)N(CC(=O)Nc2ccc3c(c2)OCO3)c2ccc(C)cc2)cc1,.,-0.2%,-2.2%
COc1ccccc1NC(=O)C(C)N(C)CC(=O)Nc1cccc2ccccc12 (stereo not drawn),12.1%,.,.
N#CCCN(C(=O)COC(=O)CCC(=O)c1ccc(F)cc1)c1ccccc1,24.1%,2.2%,39.8µM*
O=C(COC(=O)/C=C/c1ccco1)NCc1ccc(Cl)cc1,-18.5%,-15.1%,17.8µM*
COc1ccc(C(=O)N2CCC(C(=O)Nc3ccc(Cl)cc3)CC2)cc1,.,-10.9%,-11.4%
COc1cccc(C(=O)Nc2c3c(nn2-c2ccc(C)cc2C)CS(=O)(=O)C3)c1OC,.,1.9%,?
CCOC(=O)C(C(=O)Nc1ccccc1)C1CCCCC1 (stereo not drawn),-23.4%,?,-0.7%
CC1CCCN(C(=O)/C(=C/c2ccco2)NC(=O)c2ccccc2)C1 (stereo not drawn),-17.0%,-9.1%,-27.4%
Cc1ccc(/C=C/C(=O)NC2CCCCCCC2)o1,-40.6%,-10.6%,2.51µM*
O=C1NC(=S)S/C1=C/c1ccc(N2CCOCC2)o1,-49.1%,10.8%,3.55µM*
CCNC(=O)c1nn(-c2ccccc2C)nc1CO,.,17.4%,2.7%
O=C1COc2ccc(C(=O)COC(=O)c3ccco3)cc2N1,-14.9%,-5.8%,-28.1%
CCC(=O)N1N=C(c2c(O)n(C)c(=O)n(C)c2=O)CC1c1ccccc1 (stereo not drawn),-14.9%,0.0%,9.7%
COc1ccccc1CNC(=O)CSc1nc(=O)[nH]c2c1CCCC2,.,0.1%,2.9%
Cc1ccc(N2CCN(C(=O)NCc3noc4ccccc34)CC2C)cc1 (stereo not drawn),.,-1.4%,2.4%
CC(C)CN(CC(C)C)c1nnc(NC(=O)Nc2cccc(C(F)(F)F)c2)s1,.,15.2%,4.2%
N=c1c2c(-c3ccccc3)c(-c3ccccc3)n(Cc3ccco3)c2ncn1CCCO,85.4%,2.3%,28.2µM*
Cc1cccc(N(C)C(=O)Cc2c(C(=O)O)[nH]c3ccccc23)c1,.,-7.4%,-5.2%
Cc1cccc(NC(=O)CSCc2nc3c(nnn3Cc3ccc(F)cc3)c(=O)[nH]2)c1C,4.6%,?,0.3%[57.1 µM]
CS(=O)(=O)N1N=C(c2ccco2)CC1c1ccc(Br)cc1 (stereo not drawn),-11.8%,-11.5%,?
CCc1ccccc1NC(=O)CSc1ncc2c(n1)-c1ccccc1N(Cc1ccc(C)cc1)S2(=O)=O,.,4.0%,2.8%
SMILES,AmpC inh no detg,AmpC inh detg,Sm TGR block
Cc1ccc(-n2nc3c(N4CCC(C(=O)N5CCCCC5)CC4)nnc(C)c3c2C)cc1,.,2.7%,-7.3%
Cc1ccc(C(C2=C(O)CC(C)(C)CC2=O)C2C(=O)CC(C)(C)CC2=O)s1 (stereo not drawn),-19.0%,?,?
CN1C(=O)/C(=C\c2ccc(N3CCCCC3)o2)C(=O)NC1=S,-7.7%,?,?
O=C(c1ccccc1F)N(Cc1ccc(F)cc1)C1CCS(=O)(=O)C1 (stereo not drawn),-16.2%,?,16.1%
COc1ccc(Cl)cc1NC(=O)C1CCN(S(=O)(=O)c2ccc3c(c2)CCCN3C(=O)C2CCC2)CC1,.,3.9%,-3.5%
COc1cccc(-n2cnnc2SC(C)C(=O)NC2CCCC2)c1 (stereo not drawn),-0.5%,0.8%,50.1µM*
CC(=O)c1ccc(OCCCN2CCCCC2)cc1,-1.6%,-0.9%,0.6%
Cc1ccc(CNC(=O)c2ccc([N+](=O)[O-])o2)cc1,-18.5%,-12.6%,35.5µM*
Cc1ccc(/C=C/C(=O)Nc2ccncc2)o1,-9.9%,-3.8%,8.91µM*
CCC(C(=O)N1CCN(c2ccccc2)CC1)n1c(C)c2cnn(-c3ccccc3)c(=O)c2c1C (stereo not drawn),.,17.9%,-21.5%
COCCc1nn2c(=O)cc(COC(=O)c3ccc(Br)cc3)nc2s1,.,21.2%,89.1µM*
CCOC(=O)c1cc(-c2ccc(F)cc2)n(CCC(=O)NCc2ccccc2OC)c1C,.,0.1%,5.9%
CCN(CC)C(=O)C1=CC(c2ccc3c(c2)OCO3)=NS(=O)(=O)N1C,.,2.6%,-4.9%
COc1ccccc1-c1cn[nH]c1-c1ccc(OCc2ccc([N+](=O)[O-])cc2)cc1O,-19.9%,?,-5.6%
Cn1c(-c2ccccc2)cnc1SCC(=O)NCc1ccco1,-14.3%,?,39.8µM*
COCCCNC(=O)CSc1nc2nc(C)c(Cc3ccccc3Cl)c(C)n2n1,.,-6.9%,-8.7%
O=C1N/C(=C/c2cccs2)C(=O)N1Cc1ccccc1F,-28.8%,4.2%,0.8%
CCOC(=O)c1c(C)[nH]c(C)c1C(=O)COC(=O)/C=C/c1ccco1,-11.8%,-1.3%,31.6µM*
CC(C)CNC(=O)Nc1cc(C(=O)NCc2ccc(C(C)C)cc2)ccc1N1CCCC1,.,9.7%,1.1%
O=C(COC(=O)/C=C/c1ccco1)NCc1ccccc1,-21.6%,3.6%,-1.4%
O=C(NC(=S)Nc1ccccc1[N+](=O)[O-])c1cncc(Br)c1,-27.5%,-9.2%,20µM*
N#C/C(=C/c1ccc(N2CCOCC2)o1)c1ccc(Cl)cc1,35.8%,1.9%,1µM*
O=C(COc1ccc(Cl)cc1)Nc1ccc(C(=O)OCc2cc(=O)n3ccsc3n2)cc1,.,-8.9%,5.6%
CCOC(=O)c1ccccc1NC(=O)Cn1c(=O)n(CCCC(=O)NCc2ccc3c(c2)OCO3)c(=O)c2ccccc21,.,19.0%,2.3%
N#Cc1c(N)sc2c1CCCCCC2,-22.5%,?,1.8%
SMILES,AmpC inh no detg,AmpC inh detg,Sm TGR block
O=C(/C=C/c1ccco1)OCC(=O)c1ccc(OC(F)F)cc1,-11.5%,-2.9%,22.4µM*
CCOc1ccc(-c2nonc2NC(=O)c2oc3c(C)c(C)ccc3c2C)cc1OCC,.,-1.5%,0.4%
O=C(CSc1nnc(-c2cccnc2)n1Cc1ccco1)NCc1ccc2c(c1)OCO2,-20.7%,-16.3%,44.7µM*
COc1ccc(-c2nc3sc(CCNC(=O)c4ccc(Br)o4)c(C)n3n2)cc1,.,2.6%,12.4%
Cc1nnc(NC(=O)CC(CN(C)S(=O)(=O)c2ccccc2)c2ccccc2)s1 (stereo not drawn),13.0%,?,?
O=C(CSc1nnc(Cc2ccccc2)n1Cc1ccccc1)NCc1ccco1,10.3%,-5.7%,-33.0%
Cc1ccc(CSC2=Nc3ccccc3C3=NC(CCC(=O)NCCc4ccccc4)C(=O)N23)cc1 (stereo not drawn),.,-0.7%,-2.0%
COc1ccc(CCNC(=O)c2cc(C)nc3c2c(C)nn3-c2ccc(C)cc2)cc1OC,.,2.3%,2.7%
CCCCC12CN3CC(C)(CN(C1)C3c1ccc(OCc3ccccc3)cc1)C2=O (stereo not drawn),.,-1.0%,1.4%
Cc1ccc(-n2ncc(Br)c(Br)c2=O)cc1,-20.7%[2.29 µM],1.1%,6.31µM*
Cc1ccc(NC(=O)C2CCCN(S(=O)(=O)c3c(C)nn(C)c3C)C2)c(C)c1 (stereo not drawn),.,-4.4%,1.7%
